Calls of active or inactive are those of the source. Rule for the calls: active = hit-call score of the fitted dose curve at least 0.9, where 1 is the maximum; inactive = score below 0.9.

What is called AC50 is the concentration at which the activity in the assay is half-maximal.

Read-out in assay [1]: Human Leukocyte Antigen - DR isotype (HLADR), HLA-DRA (gene 3122)
The assay is described as follows: BSK_BE3C_HLADR: BioMAP Diversity Plus: BE3C Assay for Human Leukocyte Antigen - DR isotype (HLADR) Biomarker Activity (AID 2283032). The settings on record: primary human bronchial epithelial cells; actives raise or lower the signal. The method, boiled down: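 BioMAP BE3C format: human bronchial epithelium, 24 h compound treatment, ELISA detection of HLA-DR, with bidirectional analysis relative to DMSO.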

Read-out in assay [2]: Vascular cell adhesion molecule 1 (VCAM1), VCAM1 (gene 7412)
The assay is described as follows: BSK_4H_VCAM1: BioMAP Diversity Plus: 4H Assay for Vascular cell adhesion molecule 1 (VCAM1) Biomarker Activity (AID 2283033).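 For outcome: cell-surface VCAM-1 protein measured by ELISA.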 The conditions noted are these: primary human endothelial cells (HUVEC); actives raise or lower the signal. The method, boiled down: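 In this human endothelial (HUVEC) system, biomarker ELISA was run 24 h after compound addition, and total protein in parallel wells was assessed by SRB at 560 nm; DMSO served as negative control.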

Read-out in assay [3]: Interferon-gamma inducible Protein 10 (IP10), CXCL10 (gene 3627)
The assay is described as follows: BSK_BE3C_IP10: BioMAP Diversity Plus: BE3C Assay for Interferon-gamma inducible Protein 10 (IP10) Biomarker Activity (AID 2283034). The settings on record: primary human bronchial epithelial cells; actives raise or lower the signal. The method, boiled down:
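BE3C cells (human bronchial epithelial, primary); 24 h exposure; ELISA for IP-10; DMSO-referenced bidirectional fit.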

Read-out in assay [4]: Monokine induced gamma interferon (MIG), CXCL9 (gene 4283)
In words: BSK_BE3C_MIG: BioMAP Diversity Plus: BE3C Assay for Monokine induced gamma interferon (MIG) Biomarker Activity (AID 2283035).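 For outcome: MIG protein measured by ELISA in BE3C cultures after 24 h of dosing.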 The settings on record: primary human bronchial epithelial cells; actives raise or lower the signal. The method, boiled down:
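ELISA quantified MIG after 24 h exposure of primary bronchial epithelial cultures, analysed in both directions relative to DMSO. Cytotoxicity tracked in parallel cultures by sulforhodamine B staining.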

Read-out in assay [5]: Transforming growth factor beta 1 (TGFb1), TGFB1 (gene 7040)
In words: BSK_BE3C_TGFb1: BioMAP Diversity Plus: BE3C Assay for Transforming growth factor beta 1 (TGFb1) Biomarker Activity (AID 2283036;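 for outcome: TGF-b1 protein level measured by ELISA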). The conditions noted are these: primary human bronchial epithelial cells; actives raise or lower the signal. The method, boiled down: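 TGF-b1 measured via ELISA, 24 h after chemical dosing of human bronchial epithelial cells (BE3C). Overt cytotoxicity assessed in parallel by SRB (0.1%, TCA-fixed, 560 nm); analysis bidirectional relative to DMSO.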

Read-out in assay [6]: Plasminogen activator inhibitor-1 (PAI1), SERPINE1 (gene 5054)
In words: BSK_BE3C_PAI1: BioMAP Diversity Plus: BE3C Assay for Plasminogen activator inhibitor-1 (PAI1) Biomarker Activity (AID 2283037). The conditions noted are these: primary human bronchial epithelial cells; actives raise or lower the signal. The method, boiled down: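 In this multiplexed primary-cell system, bronchial epithelial cells receive test chemical and are sampled at 24 h. PAI-1 is read by ELISA, with DMSO serving as negative control for bidirectional fitting.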

Read-out in assay [7]: urokinase plasminogen activator (uPA), PLAU (gene 5328)
The assay is described as follows: BSK_BE3C_uPA: BioMAP Diversity Plus: BE3C Assay for urokinase plasminogen activator (uPA) Biomarker Activity (AID 2283038).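 For outcome: uPA protein level quantified by ELISA in cell cultures; uPA read one day after compound addition.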 The settings on record: primary human bronchial epithelial cells; actives raise or lower the signal. The method, boiled down:
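Measured by ELISA: uPA from human primary bronchial epithelial cells 24 h after chemical treatment. Values derive from bidirectional curve fitting with DMSO serving as negative control. Total protein by SRB staining in parallel wells flagged overt cytotoxicity.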

Read-out in assay [8]: Urokinase-type plasminogen activator receptor (uPAR), PLAUR (gene 5329)
In words: BSK_BE3C_uPAR: BioMAP Diversity Plus: BE3C Assay for Urokinase-type plasminogen activator receptor (uPAR) Biomarker Activity (AID 2283039).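 For outcome: uPAR protein level measured by ELISA on the cells; cells exposed to compound for one day before measurement.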 The settings on record: primary human bronchial epithelial cells; actives raise or lower the signal. The method, boiled down: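 Chemically treated human bronchial epithelial cells (lung primary) are assayed for uPAR by ELISA after 24 h, with data fitted in both directions using DMSO as negative control.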

Read-out in assay [9]: Interleukin-6 (IL6), IL6 (gene 3569)
The assay is described as follows: BSK_CASM3C_IL6: BioMAP Diversity Plus: CASM3C Assay for Interleukin-6 (IL6) Biomarker Activity for (AID 2283040). The settings on record: primary human coronary artery smooth muscle cells; actives raise or lower the signal.

Read-out in assay [10]: Tissue plasminogen activator (tPA), PLAT (gene 5327)
In words: BSK_BE3C_tPA: BioMAP Diversity Plus: BE3C Assay for Tissue plasminogen activator (tPA) Biomarker Activity (AID 2283041).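 For outcome: tPA level quantified by ELISA one day after compound addition.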 The settings on record: primary human bronchial epithelial cells; actives raise or lower the signal. The method, boiled down:
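Using human lung primary bronchial epithelial cells, tPA was measured by ELISA 24 h after dosing; data fitted relative to DMSO.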

Read-out in assay [11]: Interleukin-8 (IL8), CXCL8 (gene 3576)
The assay is described as follows: BSK_CASM3C_IL8: BioMAP Diversity Plus: CASM3C Assay for Interleukin-8 (IL8) Biomarker Activity (AID 2283042).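 Note: IL-8 protein level quantified by ELISA.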 The settings on record: primary human coronary artery smooth muscle cells; actives raise or lower the signal.

Read-out in assay [12]: Human Leukocyte Antigen - DR isotype (HLADR), HLA-DRA (gene 3122)
The assay is described as follows: BSK_CASM3C_HLADR: BioMAP Diversity Plus: CASM3C Assay for Human Leukocyte Antigen - DR isotype (HLADR) Biomarker Activity (AID 2283043).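 Note: cell-surface HLA-DR protein level quantified by ELISA.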 The conditions noted are these: primary human coronary artery smooth muscle cells; actives raise or lower the signal.

Read-out in assay [13]: Macrophage colony-stimulating factor (MCSF), CSF1 (gene 1435)
The assay is described as follows: BSK_CASM3C_MCSF: BioMAP Diversity Plus: CASM3C Assay for Macrophage colony-stimulating factor (MCSF) Biomarker Activity (AID 2283044).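 Note: M-CSF protein amount quantified by ELISA after 24 h exposure.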 The settings on record: primary human coronary artery smooth muscle cells; actives raise or lower the signal.

Read-out in assay [14]: Low-density lipoprotein receptor (LDLR), LDLR (gene 3949)
In words: BSK_CASM3C_LDLR: BioMAP Diversity Plus: CASM3C Assay for Low-density lipoprotein receptor (LDLR) Biomarker Activity (AID 2283045).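 Note: LDLR protein level on the cell surface quantified by ELISA.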 The settings on record: primary human coronary artery smooth muscle cells; actives raise or lower the signal.

Read-out in assay [15]: Monocyte Chemoattractant Protein-1 (MCP1), CCL2 (gene 6347)
The assay is described as follows: BSK_CASM3C_MCP1: BioMAP Diversity Plus: CASM3C Assay for Monocyte Chemoattractant Protein-1 (MCP1) Biomarker Activity (AID 2283046).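 Note: MCP-1 level quantified by ELISA 24 h after dosing.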 The conditions noted are these: primary human coronary artery smooth muscle cells; actives raise or lower the signal.

The nature of assay [16]: BSK_CASM3C_Proliferation: Cell Proliferation Assessment in the BioMAP Diversity Plus: CASM3C Assay (AID 2283047).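 Note: sulforhodamine B total protein stain as relative cell number at 560 nm; sub-confluent cells exposed 48 h before staining; fitted both ways against DMSO so gain or loss of cell number.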 The settings on record: primary human coronary artery smooth muscle cells.
Read-out in assay [17]: Monokine induced gamma interferon (MIG), CXCL9 (gene 4283)
The assay is described as follows: BSK_CASM3C_MIG: BioMAP Diversity Plus: CASM3C Assay for Monokine induced gamma interferon (MIG) Biomarker Activity (AID 2283048).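 Note: MIG protein level measured by ELISA.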 The conditions noted are these: primary human coronary artery smooth muscle cells; actives raise or lower the signal.

Read-out in assay [18]: serum amyloid A (SAA), SAA1 (gene 6288)
In words: BSK_CASM3C_SAA: BioMAP Diversity Plus: CASM3C Assay for serum amyloid A (SAA) Biomarker Activity (AID 2283049).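 Note: SAA protein level quantified by ELISA.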 The conditions noted are these: primary human coronary artery smooth muscle cells; actives raise or lower the signal.

A short description of assay [19]: BSK_CASM3C_SRB: Viability Assessment in the BioMAP Diversity Plus: CASM3C Assay (AID 2283050).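 Note: total protein by SRB staining as cytotoxicity measure in parallel cultures.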 The conditions noted are these: primary human coronary artery smooth muscle cells.
Read-out in assay [20]: Thrombomodulin, THBD (gene 7056)
The assay is described as follows: BSK_CASM3C_Thrombomodulin: BioMAP Diversity Plus: CASM3C Assay for Thrombomodulin Biomarker Activity (AID 2283051).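 Note: thrombomodulin protein level measured by ELISA 24 h after dosing.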 The conditions noted are these: primary human coronary artery smooth muscle cells; actives raise or lower the signal.

For `CC(=O)CC(C)(C)O`, the result in assay [1], in [2], in assay [3], in assay [4], in assay [5] and in [6] was inactive. Further, the outcome in assay [7], in [8], in assay [9], in assay [10], in assay [11] and in assay [12] was inactive. Moreover, the outcome in assay [13], in [14], in assay [15], in [16], in assay [17] and in assay [18] was inactive. The result in [19] and in assay [20] was inactive.

In the case of `CC[C@H](C)[C@@H](C(=O)O)n1sc2ccccc2c1=O`, the result in assay [1], in assay [2], in assay [3], in assay [4], in assay [5] and in assay [6] was inactive. In addition, the result in [7], in [8], in assay [9], in assay [10], in assay [11] and in assay [12] was inactive. The result in assay [13], in assay [14], in [15], in assay [16], in assay [17] and in assay [18] was inactive. Further, the result in assay [19] and in [20] was inactive.

For `COC(=O)CCCCC(=O)OC`, the outcome in assay [1], in [2], in [3], in assay [4], in assay [5] and in assay [6] was inactive. Further, the outcome in assay [7], in [8], in assay [9], in assay [10], in assay [11] and in assay [12] was inactive. In addition, the result in assay [13], in assay [14], in assay [15], in assay [16], in [17] and in assay [18] was inactive. Moreover, the outcome in assay [19] and in assay [20] was inactive.

As for `Oc1cccc(O)c1`, the outcome in [1], in assay [2], in [3], in assay [4], in assay [5] and in assay [6] was inactive. For the same molecule, the result in assay [7], in assay [8], in assay [9], in [10], in assay [11] and in assay [12] was inactive. Besides, the outcome in assay [13], in assay [14], in assay [15], in assay [16], in assay [17] and in assay [18] was inactive. For the same molecule, the outcome in assay [19] and in assay [20] was inactive.

On to `CC(C)(C)c1ccc(O)c(C(C)(C)C)c1`, for which the AC50 is 28.1 µM (active) in [1]; 9.93 µM (active) in assay [2]; 31.7 µM (active) in assay [3]; 36.1 µM (active) in [4]; 27.8 µM (active) in [5]; 31.6 µM (active) in assay [6]. Further, the AC50 in assay [7] is 30.7 µM (active); in assay [8], 36.3 µM (active); in assay [9], 13.6 µM (active); in assay [10], 27.5 µM (active); in assay [11], 27.2 µM (active); in assay [12] it was 9.55 µM (active). The AC50 in assay [13] is 13.2 µM (active); in assay [14], 12.3 µM (active); in [15], 13.7 µM (active); in assay [16] it was 11.4 µM (active); in assay [17], 15.3 µM (active); in [18], 12.4 µM (active). The half-maximal activity concentration (AC50) is 26.7 µM (active) in [19] and 35.9 µM (active) in assay [20].

On to `O=C(OCCOCCOC(=O)c1ccccc1)c1ccccc1`, for which the outcome in [1], in assay [2], in [3], in assay [4], in [5] and in [6] was inactive. Besides, the outcome in [7], in assay [8], in [9], in assay [10], in assay [11] and in assay [12] was inactive. In addition, the result in assay [13], in assay [14], in assay [15], in [16], in [17] and in [18] was inactive. Also, the result in assay [19] and in assay [20] was inactive.

Values taken from PubChem BioAssay (EPA / NIEHS).
